# Laboratory results reported in PubChem BioAssay.
# Activity calls are given as the source filed them. Unless noted, the rule behind the calls is not given here.
# Assays:
# [1] = tested on: Wnt5a (protein binding on small-molecule microarray); test: small molecules binding Wnt5a protein – biophysical, small-molecule microarray, 635/667 nm fluorescence, primary screen (AID 1142); details: 635 nm fluorescence, higher = more signal;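 note: fluorescence read at 667 nm with signal to noise per printed feature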
# [2] = ATP-based viability of Huh7 replicon cells – cell-based, CellTiter-Glo luminescence, basal, 48 h, cytotoxicity control for HCV replication inhibitor project, primary screen (AID 1143); details: higher = more signal, called active from +8 up or from −8 down;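 note: Huh7 hepatoma cells carrying a hepatitis C replication reporter with no stimulus; test concentration not given here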
# [3] = Pseudomonas biofilm growth suppression – PAO1 strain, BacTiter-Glo luminescence, LB-PBS, primary screen (AID 1144); details: P. aeruginosa PAO1 biofilm, 12 h, higher = more signal
# [4] = basal CRE-LacZ reporter activity in PC12 – cell-based, unstimulated, primary screen (AID 1145); details: no forskolin, luminescence, 4.5 h, higher = more signal, called active from +8 up or from −8 down
# [5] = forskolin-driven CRE-LacZ activity in PC12 – cell-based, CRE-LacZ reporter, forskolin-stimulated, primary screen (AID 1146); details: luminescence, 4.5 h, higher = more signal, called active from +8 up or from −8 down;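 note: PC12 cells with 6xCRE LacZ reporter stimulated by forskolin 10 µM; beta-galactosidase reporter signal reflecting CREB driven transcription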
# [6] = target: Streptavidin (Streptomyces avidinii) (UniProt P22629); test: compounds binding control protein streptavidin – biophysical, small-molecule microarray, 635/667 nm fluorescence, artefact control for SMM compound annotation, primary screen (AID 1147); details: higher = more signal;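 note: signal reflects streptavidin binding to arrayed compounds as a control protein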
# [7] = probe aInhba binding on compound microarray – biochemical, small-molecule microarray, 635/667 nm fluorescence, primary screen (AID 1148); details: higher = more signal;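 note: score merges 667nm spot fluorescence with signal-to-noise for antibody binding to printed compounds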
# [8] = target: Torsin-1A (Homo sapiens) (UniProt O14656); test: TOR1A wild-type binding on microarray – cell lysate, small-molecule microarray, lysate, 635/667 nm, primary screen (AID 1149); details: COS7 hTOR1A-WT lysate, 635 nm fluorescence, higher = more signal
# [9] = target: Torsin-1A (Homo sapiens) (UniProt O14656); test: torsin A mutant lysate binding on microarrays – cell lysate, small-molecule microarray, COS7 lysate, 635/667 nm fluorescence, primary screen (AID 1150); details: COS7 hTOR1A mutant lysate, 635 nm fluorescence, higher = more signal;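 note: score pools 667 nm emission and signal to noise measuring lysate protein binding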
# [10] = tested on: Sonic hedgehog protein (Shh); test: Sonic hedgehog microarray binding compounds – biochemical, small-molecule microarray, 635/667 nm fluorescence, primary screen (AID 1151); details: 635 nm fluorescence, higher = more signal;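 note: Shh protein binding to compounds spotted on small-molecule microarray slides; score combines spot fluorescence intensity with signal-to-noise across triplicate slides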
# [11] = optical density shifts of acrAB sulA E. coli – strain DRC41, OD650, 48 h, E. coli filamentation inducer project, primary screen (AID 1152); details: higher = more signal, called active from +8 up or from −8 down;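 note: E. coli MC1000 strain DRC41 lacking acrAB efflux pump and sulA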
# [12] = probe aLefty1 binding on compound microarray – biochemical, small-molecule microarray, 635/667 nm fluorescence, primary screen (AID 1153); details: higher = more signal;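 note: score merges spot fluorescence with signal-to-noise ratio from the scanned slide images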
# [13] = plasmodial surface anion channel blockers, osmotic lysis – cell-based, P. falciparum Indochina, OD700, 1 h, primary screen (AID 1154); details: P. falciparum Indochina infected RBC osmotic lysis, higher = more signal, called active from +8 up or from −8 down
# [14] = plasmodial surface anion channel blockers, osmotic lysis – cell-based, P. falciparum Indochina, OD700, 2 h, primary screen (AID 1155);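 note: lysis reports solute entry through the parasite surface anion channel PSAC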; details: P. falciparum Indochina infected erythrocytes, higher = more signal, called active from +8 up or from −8 down
# [15] = changes in parasitized red cell lysis, either direction – P. falciparum Indochina, OD700, 3 h, PSAC antagonist project, primary screen (AID 1156); details: P. falciparum-infected erythrocytes, osmotic lysis, higher = more signal, called active from +8 up or from −8 down
# [16] = plasmodial surface anion channel blockers, osmotic lysis – cell-based, P. falciparum Indochina, OD700, 18 h, primary screen (AID 1157); details: P. falciparum Indochina infected erythrocytes, osmotic lysis OD700, 18 h; higher = more signal, called active from +8 up or from −8 down
# [17] = S6 kinase pathway phospho-S6 level changes – cell-based, A549, cytoblot, luminescence, serum-stimulated, primary screen (AID 1158); details: 5 h, higher = more signal;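 note: serum-stimulated A549 lung adenocarcinoma cells; signal is phosphorylated S6 detected by cytoblot immunostaining with HRP secondary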
# [18] = target: NADPH oxidase 2 (Homo sapiens) (UniProt P04839); test: compounds shifting NOX2 Amplex Red fluorescence – cell-based, HEK293-NOX2, PMA-stimulated, NOX inhibitor project, primary screen (AID 1159); details: 45 min, higher = more signal, called active from +8 up or from −8 down; note: test concentration not given here
# [19] = target: NADPH oxidase 4 (Homo sapiens) (UniProt Q9NPH5); test: compounds shifting NOX4 Amplex Red fluorescence – cell-based, HEK293-NOX4, tetracycline-induced, NOX inhibitor project, primary screen (AID 1160); details: HEK293-NOX4, Amplex Red H2O2 fluorescence, 45 min; higher = more signal, called active from +8 up or from −8 down
# [20] = target: NADPH oxidase 5 (Homo sapiens) (UniProt Q96PH1); test: compounds shifting NOX5 Amplex Red fluorescence – cell-based, HEK293-NOX5, NOX inhibitor project, primary screen (AID 1161); details: HEK293-NOX5, ionomycin, 45 min, higher = more signal
# Sequence of NADPH oxidase 5 (Homo sapiens) (Q96PH1 whole entry, looked up): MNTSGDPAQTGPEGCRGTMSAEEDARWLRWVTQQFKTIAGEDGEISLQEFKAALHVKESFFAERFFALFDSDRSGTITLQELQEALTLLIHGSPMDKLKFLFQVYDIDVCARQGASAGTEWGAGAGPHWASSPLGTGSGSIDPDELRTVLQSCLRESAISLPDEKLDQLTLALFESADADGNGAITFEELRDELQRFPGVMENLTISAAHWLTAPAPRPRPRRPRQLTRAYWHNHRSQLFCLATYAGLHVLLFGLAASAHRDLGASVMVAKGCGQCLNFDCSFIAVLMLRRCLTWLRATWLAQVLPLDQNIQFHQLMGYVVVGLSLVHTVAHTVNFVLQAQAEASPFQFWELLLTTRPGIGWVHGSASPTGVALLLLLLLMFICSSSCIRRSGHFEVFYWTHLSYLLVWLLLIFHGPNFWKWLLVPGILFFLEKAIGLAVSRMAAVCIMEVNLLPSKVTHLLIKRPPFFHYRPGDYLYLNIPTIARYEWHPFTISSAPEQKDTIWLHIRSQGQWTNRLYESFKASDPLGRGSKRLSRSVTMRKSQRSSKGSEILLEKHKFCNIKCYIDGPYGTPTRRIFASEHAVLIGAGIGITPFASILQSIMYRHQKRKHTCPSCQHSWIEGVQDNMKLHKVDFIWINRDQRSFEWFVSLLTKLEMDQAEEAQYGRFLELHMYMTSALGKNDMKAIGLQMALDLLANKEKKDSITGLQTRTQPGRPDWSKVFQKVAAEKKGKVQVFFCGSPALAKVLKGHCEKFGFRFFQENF
# Sequence of Streptavidin (Streptomyces avidinii) (P22629 whole entry, looked up): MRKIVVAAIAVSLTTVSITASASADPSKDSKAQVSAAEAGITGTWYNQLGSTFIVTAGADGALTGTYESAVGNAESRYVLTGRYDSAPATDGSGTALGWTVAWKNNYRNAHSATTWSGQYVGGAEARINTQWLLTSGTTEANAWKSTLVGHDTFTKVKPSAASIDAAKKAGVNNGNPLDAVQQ
# Sequence of NADPH oxidase 4 (Homo sapiens) (Q9NPH5 whole entry, looked up): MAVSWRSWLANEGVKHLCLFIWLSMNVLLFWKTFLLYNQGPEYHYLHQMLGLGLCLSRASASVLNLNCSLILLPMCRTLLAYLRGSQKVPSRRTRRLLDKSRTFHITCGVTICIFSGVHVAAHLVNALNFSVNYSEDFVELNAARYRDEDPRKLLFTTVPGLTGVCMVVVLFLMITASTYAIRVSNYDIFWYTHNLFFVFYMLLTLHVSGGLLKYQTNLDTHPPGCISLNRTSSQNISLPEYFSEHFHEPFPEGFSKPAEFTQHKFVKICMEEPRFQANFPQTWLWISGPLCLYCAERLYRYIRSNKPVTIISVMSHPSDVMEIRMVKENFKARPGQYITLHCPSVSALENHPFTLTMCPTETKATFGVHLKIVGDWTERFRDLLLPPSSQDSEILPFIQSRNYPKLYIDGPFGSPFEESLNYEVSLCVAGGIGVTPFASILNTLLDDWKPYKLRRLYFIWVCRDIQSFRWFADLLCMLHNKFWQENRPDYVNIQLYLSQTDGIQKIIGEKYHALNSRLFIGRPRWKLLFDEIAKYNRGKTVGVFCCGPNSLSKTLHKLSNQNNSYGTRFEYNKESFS
# Sequence of Torsin-1A (Homo sapiens) (O14656 whole entry, looked up): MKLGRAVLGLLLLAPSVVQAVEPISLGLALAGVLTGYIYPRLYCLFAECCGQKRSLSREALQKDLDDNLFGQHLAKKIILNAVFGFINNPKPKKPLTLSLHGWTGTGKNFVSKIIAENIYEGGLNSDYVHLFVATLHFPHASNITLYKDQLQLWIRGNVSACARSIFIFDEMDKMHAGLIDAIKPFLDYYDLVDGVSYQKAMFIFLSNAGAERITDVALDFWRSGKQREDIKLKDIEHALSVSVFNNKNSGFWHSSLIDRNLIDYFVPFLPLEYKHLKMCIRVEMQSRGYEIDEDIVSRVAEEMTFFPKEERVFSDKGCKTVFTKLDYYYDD
# Sequence of NADPH oxidase 2 (Homo sapiens) (P04839 whole entry, looked up): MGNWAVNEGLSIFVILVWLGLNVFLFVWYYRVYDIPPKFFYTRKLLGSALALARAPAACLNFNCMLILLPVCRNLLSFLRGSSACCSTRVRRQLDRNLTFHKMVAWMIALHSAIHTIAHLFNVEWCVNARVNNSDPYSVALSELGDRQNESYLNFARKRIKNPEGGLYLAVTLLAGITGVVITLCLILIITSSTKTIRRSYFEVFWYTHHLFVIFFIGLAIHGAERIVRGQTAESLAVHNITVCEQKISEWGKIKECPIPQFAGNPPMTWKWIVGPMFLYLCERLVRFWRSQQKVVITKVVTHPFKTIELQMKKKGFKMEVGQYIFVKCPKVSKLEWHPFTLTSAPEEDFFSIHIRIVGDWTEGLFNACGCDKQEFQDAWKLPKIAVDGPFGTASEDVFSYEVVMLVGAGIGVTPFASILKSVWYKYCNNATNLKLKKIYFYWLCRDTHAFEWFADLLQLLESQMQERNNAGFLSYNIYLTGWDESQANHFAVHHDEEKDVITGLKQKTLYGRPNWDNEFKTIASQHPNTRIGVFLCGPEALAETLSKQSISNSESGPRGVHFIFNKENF
Compound,composite z-score [1],z-score [2],z-score [3],z-score [4],z-score [5],composite z-score [6],composite z-score [7],composite z-score [8],composite z-score [9],composite z-score [10],z-score [11],composite z-score [12],z-score [13],z-score [14],z-score [15],z-score [16],z-score [17],z-score [18],z-score [19],z-score [20]
COC(=O)CC=C[C@H](C)[C@H](CO)NS(=O)(=O)c1ccc(C)cc1,0.378,-1.27 (inactive),-0.0262 (inactive),-0.434 (inactive),-0.692 (inactive),0.293,-0.122,0.375,0.0191,0.82,-1.48 (inactive),-0.221,0.251 (inactive),-0.085 (inactive),-0.206 (inactive),-0.119 (inactive),-0.497,1.48 (inactive),0.227 (inactive),-0.484
C=C(/C(=C/C[C@H](OC(=O)c1ccncc1)c1ccc(OCCO)cc1)c1cnc2ccccc2c1)C(C)C,1.32,-2.02 (inactive),-0.295 (inactive),6.42 (inactive),-0.429 (inactive),1.3,0.0471,1.12,0.551,2.16,-0.592 (inactive),0.188,18.5 (active),3.04 (inactive),1.11 (inactive),0.724 (inactive),-0.288,-0.513 (inactive),-0.346 (inactive),-0.699
O=C1C[C@@H](O)[C@@H](O)[C@@H]2[C@@H]3C(=O)N(C4CCCCC4)C(=O)[C@@H]3CC[C@H]12,0.0832,0.406 (inactive),-0.653 (inactive),-0.0258 (inactive),-0.444 (inactive),0.0447,-0.128,0.296,0.585,-0.0419,-0.246 (inactive),-0.103,1.27 (inactive),0.775 (inactive),-0.059 (inactive),0.423 (inactive),0.403,-1.6 (inactive),0.386 (inactive),-0.883
COc1ccc(CCNC(=O)[C@@H]2c3ccccc3C(=O)N(c3ccc(C)cn3)[C@H]2c2ccc(CO)cc2)cc1,-0.657,0.569 (inactive),-0.456 (inactive),0.648 (inactive),0.459 (inactive),-0.776,-0.253,-2.23,-1.76,-0.497,0.119 (inactive),-0.06,2.45 (inactive),0.478 (inactive),0.414 (inactive),0.401 (inactive),-0.0568,0.0857 (inactive),-0.882 (inactive),-2.5
C#CCCCON=C1C[C@@H](O)[C@@H](O)[C@@H]2[C@@H]3C(=O)N([C@@H](C)c4ccccc4)C(=O)[C@@H]3CC[C@H]12,-0.216,-3.38 (inactive),-0.0158 (inactive),2.61 (inactive),-0.428 (inactive),0.029,-0.128,0.258,0.126,0.552,-1.08 (inactive),0.75,0.553 (inactive),-0.645 (inactive),-0.318 (inactive),-2.13 (inactive),-0.235,-0.599 (inactive),-1.21 (inactive),0.579
COc1cccc([C@H]2Oc3ccc(OC)cc3C(=NO[C@H](C)c3cn([C@@H]4COC[C@H]4O)nn3)[C@@H]2O)c1,-0.104,-2.16 (inactive),-0.302 (inactive),6.84 (inactive),0.258 (inactive),1.44,-0.182,-0.102,-0.119,-0.223,-1.79 (inactive),-0.235,0.162 (inactive),-1.17 (inactive),1.91 (inactive),-1.69 (inactive),0.444,-0.683 (inactive),-0.721 (inactive),-3.94
CC(CCC(=O)OC[C@H]1O[C@H](C#Cc2ccccc2)C=C[C@@H]1Oc1ccc(C)cc1)=NO[C@@H](C)c1cn([C@H](CO)Cc2ccccc2)nn1,0.204,-2.82 (inactive),-1.07 (inactive),1.07 (inactive),0.0061 (inactive),0.258,-0.003,-0.323,-0.146,0.316,-0.913 (inactive),-0.247,10.5 (active),0.542 (inactive),1.78 (inactive),-1.05 (inactive),0.672,-1.54 (inactive),-0.298 (inactive),-0.428
COc1ccc(OC[C@H]2Cc3c(-c4ccccc4)nc4c(c3CO2)CN(CCOc2ccccc2)CC4)cc1,0.133,-3.41 (inactive),-1.27 (inactive),5.99 (inactive),-1.02 (inactive),0.633,0.109,0.086,0.534,1.37,0.481 (inactive),-0.0141,15.4 (active),0.946 (inactive),0.661 (inactive),-0.718 (inactive),1.76,-0.0596 (inactive),-1.68 (inactive),-1.04
